Measurements published in PMC4336329 (PLoS ONE, 2015).
Screen size: about 310,000 compounds; about 14,000 (4.5%) showed an effect of 50% or more. The effect is printed as a negative number. The sample holds strong results, similar compounds and a random draw of the others, so the mix is not that of the screen.

Target: human ether-à-go-go-related gene (hERG) potassium channel (human, UniProt Q12809)
Test: primary screen, population patch clamp on CHO cells stably expressing hERG; higher = less effect of the substance
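Further: peak tail current of the secondary pulse compared with the same well before compound.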

Chain of human ether-à-go-go-related gene (hERG) potassium channel (Q12809 whole entry, looked up): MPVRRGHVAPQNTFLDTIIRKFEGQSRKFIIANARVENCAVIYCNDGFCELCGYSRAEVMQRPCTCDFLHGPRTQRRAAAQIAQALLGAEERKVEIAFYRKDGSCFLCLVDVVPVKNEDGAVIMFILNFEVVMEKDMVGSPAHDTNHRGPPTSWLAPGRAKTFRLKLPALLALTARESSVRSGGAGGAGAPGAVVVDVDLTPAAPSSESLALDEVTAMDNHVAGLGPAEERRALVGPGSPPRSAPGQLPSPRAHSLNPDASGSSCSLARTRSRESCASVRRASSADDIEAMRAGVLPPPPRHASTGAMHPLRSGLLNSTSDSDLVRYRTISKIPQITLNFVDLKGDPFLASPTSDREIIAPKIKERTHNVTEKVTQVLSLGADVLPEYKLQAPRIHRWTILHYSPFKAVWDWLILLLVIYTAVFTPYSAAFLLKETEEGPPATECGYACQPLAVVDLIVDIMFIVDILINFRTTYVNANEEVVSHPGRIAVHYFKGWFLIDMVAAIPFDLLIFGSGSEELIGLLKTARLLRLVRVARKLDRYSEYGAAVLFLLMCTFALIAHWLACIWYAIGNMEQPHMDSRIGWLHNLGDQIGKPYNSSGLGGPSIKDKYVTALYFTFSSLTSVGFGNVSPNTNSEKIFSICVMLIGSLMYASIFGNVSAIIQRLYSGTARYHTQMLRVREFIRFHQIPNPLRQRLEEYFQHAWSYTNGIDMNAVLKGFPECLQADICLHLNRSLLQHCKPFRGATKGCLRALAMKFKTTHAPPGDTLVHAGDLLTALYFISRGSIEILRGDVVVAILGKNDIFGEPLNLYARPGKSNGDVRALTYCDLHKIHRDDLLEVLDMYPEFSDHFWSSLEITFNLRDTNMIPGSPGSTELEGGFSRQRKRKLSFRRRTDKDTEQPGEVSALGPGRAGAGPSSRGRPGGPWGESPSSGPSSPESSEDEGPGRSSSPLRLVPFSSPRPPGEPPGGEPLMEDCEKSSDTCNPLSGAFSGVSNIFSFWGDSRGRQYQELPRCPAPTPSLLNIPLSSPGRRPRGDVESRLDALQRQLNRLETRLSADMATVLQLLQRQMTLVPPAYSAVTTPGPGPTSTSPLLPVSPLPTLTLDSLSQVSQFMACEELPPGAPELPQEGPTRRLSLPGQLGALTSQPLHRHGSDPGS

Row | SMILES | hERG current change (%, negative = inhibition) at 10uM [%]
1 | Clc1ccc(Cl)c(OCCCCN2CCCCC2)c1 | -59.2
2 | COc1ccc(S(=O)(=O)N2CCN(C3Cc4ccccc4C3)CC2)cc1 | 11.8
3 | COc1ccc(C2=NCC(CSc3nccc(=O)[nH]3)S2)cc1 (centres unmarked) | 1.52
4 | Cc1cc(C)c2oc(-c3ccc(C)c(NC(=S)NC(=O)/C=C/c4ccco4)c3)nc2c1 | 11.2
5 | COc1cc(C(=O)Nc2ccc(-c3nnc(-c4ccco4)o3)cc2)cc(OC)c1OC | -3.23
6 | O=C(CC1C(=O)NCCN1Cc1ccccc1C(F)(F)F)NCCN1CCCCC1=O (centres unmarked) | 16.9
7 | CCN(C(=O)COC(=O)c1cc(S(=O)(=O)N2CCOCC2)c(Cl)cc1Cl)C1CCS(=O)(=O)C1 (centres unmarked) | 9.86
8 | CN1C2C=C(N(C(=O)c3ccc(Cl)cc3)c3ccccc3)CC1CC2.Cl (centres unmarked) | -74
9 | CC(C)NC(=S)NNC(=O)C12CC3CC(CC(C3)C1)C2 | -8.78
10 | Cc1ccc(C2(C(F)(F)F)N=C3Sc4cc(C)cc(C)c4N3C(=O)N2)cc1 (centres unmarked) | -4.05
11 | Cc1ccc(NC2CCCN(C(=O)c3ccc(F)cc3)C2)cc1C (centres unmarked) | -9.71
12 | Cc1[nH]c2ccccc2c1/C=N/NC(N)=S | 2.1
13 | CCOc1ccccc1NC(=O)NC1(C(=O)NCC2CCCO2)CCCCC1 (centres unmarked) | 15
14 | O=C1CCC(C(=O)N2CCC(O)CC2)CN1CCc1ccc(Cl)cc1 (centres unmarked) | 1.38
15 | O=C(/C=C/c1ccc2c(c1)OCO2)Nc1nc(-c2ccc(F)cc2F)cs1 | 9.08
16 | CCCOc1ccc(C(=O)Nc2c[nH]c(=O)[nH]c2=O)cc1 | -6.41
17 | CSCC(=O)N1CCC(n2nccc2NC(=O)CCCc2ccccc2)CC1 | -17.6
18 | Clc1cc(Cl)cc(Nc2ncn[nH]2)c1 | -8.8
19 | COc1ccccc1NC(=O)c1ccc(NS(=O)(=O)c2ccc(F)c(F)c2F)cc1 | -6.5
20 | Cl.NS(=O)(=O)c1ccc(CCNCc2cc(Cl)ccc2OCc2ccccc2)cc1 | -74.5
21 | Cc1cc(C)n(CC(O)CN(c2ccccc2)S(=O)(=O)c2ccc3ccccc3c2)n1 (centres unmarked) | -6.13
22 | O=C(CNC(=O)c1[nH]cnc1C(=O)N[C@@H](Cc1ccccc1)C(=O)OCc1ccccc1)OCc1ccccc1 | 7.48
23 | COc1ccccc1OCCNC(=O)c1cc(=O)[nH]c2ccccc12 | -4.62

Row | SMILES | hERG current change (%, negative = inhibition) at 10uM [%]
24 | CCN(CCCNC(=O)C1CCN(S(=O)(=O)CC)CC1)c1ccccc1 | -21.7
25 | CN1C(C(=O)NCc2ccc(OC(F)(F)F)cc2)CC2Cn3c(nc4ccccc43)C21 (centres unmarked) | -78.7
26 | CCc1nn(CCCC(=O)NCc2ccc(OC(C)C)cc2)c(=O)c2cc3occc3n12 | -54.4
27 | CCn1cc(C(=O)OCC(=O)N(C)Cc2ccccc2)c(=O)c2ccc(C)nc21 | -11.1
28 | O=C(CCC(=O)c1cccs1)NCc1cccc(C(F)(F)F)c1 | -7.88
29 | O=S(=O)(Nc1ccc(O)cc1)c1cccc2cccnc12 | 10.2
30 | O=C(NCC1CC1)[C@@H]1C[C@H]1[C@@H](NP(=O)(c1ccccc1)c1ccccc1)c1ccccc1 | -13.9
31 | Cc1ccc(O)c(Nc2c3ccccc3nc3ccccc23)c1 | -52.8
32 | COc1ccc2cc(C(=O)C3CCCN(C4CCOCC4)C3)ccc2c1 (centres unmarked) | -63.5
33 | COc1ccc(C(=O)C2CCN(CC(=O)Nc3ccc(OC)cc3OC)CC2)cc1 | -18.1
34 | Cc1noc(C)c1COC(=O)[C@@H](NC(=O)c1ccccc1Cl)C(C)C | 5.09
35 | O=C(CCCN1C(=O)NC2(CCCC2)C1=O)N1CCN(S(=O)(=O)c2ccccc2)CC1 | 0.403
36 | Cl.O=C(c1ccccc1)C(CCC(CN1CCOCC1)C(=O)c1ccccc1)CN1CCOCC1 (centres unmarked) | -7.92
37 | Cc1cccc(NC(=O)c2cccc(NC(=O)Cc3cccs3)c2)c1 | 4.72
38 | COC(=O)C1=C(C)NC(C)=C(C(=O)OCCN(C)Cc2ccccc2)C1c1cccc([N+](=O)[O-])c1.Cl (centres unmarked) | 0.0465
39 | CC(=O)Nc1ccc(S(=O)(=O)N(C)S(=O)(=O)c2ccc(F)cc2)cc1 | -63.3
40 | CCn1c(=O)c2ccccc2n(Cc2cccc([N+](=O)[O-])c2)c1=O | 15.3
41 | O=C(Nc1ccccc1Cc1ccccc1)c1ccc2c(c1)SC1=NS(=O)(=O)CCN12 | -5.78
42 | CC(=O)c1cccc(N2C(=O)C3C4CCC(C4=C(C)C)C3C2=O)c1 (centres unmarked) | 21.1
43 | CC1CN(C(=O)CN2C(=O)NC3(CCCC3)C2=O)C(=Nc2cccc(S(=O)(=O)N(C)C)c2)S1 (centres unmarked) | -32
44 | O=C(NCCN1CCOCC1)c1cccc(Br)c1 | -3.21
45 | CS(=O)(=O)c1ccccc1C(=O)Nc1cc2c(cc1C(=O)O)OCCCO2 | -57.3
46 | Cc1nc2c(C)cccc2c2c1CCS2 | 0.813

Row | SMILES | hERG current change (%, negative = inhibition) at 10uM [%]
47 | COc1ccc(S(=O)(=O)N2CCCOC2CNC(=O)C(=O)NCCCn2ccnc2)cc1 (centres unmarked) | -3.17
48 | CCc1nnc(NC(=O)CSc2nnc(CNc3cccc(Cl)c3)n2CC)s1 | -59.6
49 | CC(C)(C)OC(=O)N1CCC(c2c(C(=O)O)cnn2-c2ccccc2)CC1 | 11
50 | COc1cc(NS(=O)(=O)c2ccc(NC(C)=O)cc2)ncn1 | 0.81
51 | COC(=O)c1cc(Nc2cc(C)c3ccc(O)cc3n2)cc(C(=O)OC)c1 | 6.58
52 | CN1CCN(CC(O)COCCOc2ccc(Br)cc2)CC1.Cl (centres unmarked) | 10.4
53 | O=C(NCCCN1CCCC1)c1ccc(CS(=O)(=O)c2ccc(Br)cc2)o1 | -16.7
54 | CCOc1cccc(=O)c2c(C)n(CC(=O)c3ccccc3)c(C)c12 | -6.91
55 | OCC1(CCc2ccccc2)CCCN(CCCC(F)(F)F)C1 (centres unmarked) | -51.7
56 | C=CCNc1nc2c(c(=O)[nH]c(=O)n2C)n1CCCc1ccccc1 | -4.44
57 | COc1ccc(-c2nnc(NC(=O)c3ccc([N+](=O)[O-])o3)o2)c(OC)c1 | 19.2
58 | COC(=O)Nc1ccc(S(=O)(=O)N2CCCc3ccccc32)cc1 | 8.63
59 | COCCCN(C(=O)c1ccccc1F)c1nc(-c2ccc(OC)cc2)cs1 | 8.7
60 | Cc1nn(C(C)(C)C)c(C)c1/C=N/OC(=O)Nc1ccc(Cl)c(Cl)c1 | 1.85
61 | CCCCc1cc(=O)oc2cc(OCC(=O)N3CCc4ccccc43)ccc12 | 6.81
62 | NC(=O)CCn1c(C(=O)c2cc(Cl)c(N)c(Cl)c2)c2ccccc2[n+]1[O-] | 17.9
63 | CCN(CC(=O)NCc1ccc(F)cc1)Cc1nc2cc(Cl)ccc2c(=O)[nH]1 | -72.6
64 | COCC1CCCN(C(=O)c2ccc3oc(Cc4ccc(Cl)cc4)nc3c2)C1 (centres unmarked) | -24.7
65 | Cn1cc(CN2CCC(n3nccc3NC(=O)c3ccccc3Cl)CC2)cn1 | -32.9
66 | CC(C)N(C(=O)/C=C/c1cccc([N+](=O)[O-])c1)C(C)C | -13.8
67 | COc1ccc(NC(=O)CN(C)C(=O)Cc2c(C)nc3ccccc3c2C)cc1 | -46.1
68 | CCCN(CCC)C(=O)c1oc2ccccc2c1NC(=O)Cc1cccc(OC)c1 | 4.67
69 | COc1ccc(C(CC(=O)O)N2Cc3ccccc3C2=O)cc1 (centres unmarked) | 14.4

Row | SMILES | hERG current change (%, negative = inhibition) at 10uM [%]
70 | CC(C)NC(=NCc1ccc(Cl)cc1Cl)Nc1ccccc1 | -53
71 | CN(C)/C=C1\SC(=S)N(c2ccc(Br)cc2)C1=O | -4.75
72 | COc1cc(/C=C/C(=O)O)ccc1OCc1ccc([N+](=O)[O-])cc1 | 21.8
73 | Cc1cc(N(C)C)nc(Nc2ccccc2)n1 | -56.8
74 | CCOc1ccc(CCNC(=O)COC(=O)C2CC2)cc1OCC | 3.41
75 | COc1ccc(Nc2nc(Nc3ccc(OC)cc3)nc(-n3[nH]c(=O)c(C)c3C)n2)cc1 | -10.1
76 | N#CC1=C(N)Oc2n[nH]c(-c3ccccn3)c2C1c1c(F)cccc1Cl (centres unmarked) | -3.23
77 | CCS(=O)(=O)Nc1ccc(C2=NN(S(=O)(=O)CC)C(c3cccs3)C2)cc1 (centres unmarked) | -9.32
78 | COc1ccccc1NC(=O)CN1CCN(CC(=O)Nc2ccc(OCc3ccccc3)cc2)CC1 | -25.1
79 | Cn1c(SCC(=O)c2ccccc2)nnc1-c1ccncc1 | -0.277
80 | O=C(O)C(Cc1ccccc1)n1cnnn1 (centres unmarked) | 7.85
81 | COc1ccc2nc(NC(=O)Cn3cnc4ccccc4c3=O)sc2c1 | -4.49
82 | O=C(NCC1CCCO1)c1ccc(CSCc2cccc(F)c2)o1 (centres unmarked) | -7.59
83 | Cc1c(Br)c([N+](=O)[O-])nn1CC(=O)N1CCN(Cc2ccccc2)CC1 | -56.4
84 | Cn1cc([C@@H]2C[C@H]3CN(Cc4cccc(Cl)c4)C(=O)[C@]34CCCN24)c(-c2ccccc2)n1 | -63.3
85 | Cc1cc(C)cc(C(=O)NC(CC(N)=O)c2ccc(N3CCC(Br)CC3)c([N+](=O)[O-])c2)c1 (centres unmarked) | -16.1
86 | O=C(Nc1ccc(N2CCOCC2)c(F)c1)c1cccs1 | 1.9
87 | CCc1ccc(C(=O)N/N=C/c2cccc3ccccc23)nc1 | 1.8
88 | CCCCCC(=O)Nc1cccc(C2=NOC3(C2)C[C@H](C(N)=O)N(C(=O)CC)C3)c1 (some centres unmarked) | 6.18
89 | O=C(c1ccc2c(c1)OCO2)C1CCCN(Cc2ccc3cccc(F)c3n2)C1 (centres unmarked) | -87
90 | CCOC(=O)CCCn1nc(C)n2c(cc3sccc32)c1=O | -21.6
91 | COc1cccc(CNCCc2c[nH]c3ccccc23)c1OC.Cl | -11.1
92 | O=C(Nc1cccc(S(=O)(=O)N2CCOCC2)c1)[C@@H]1CCCN1S(=O)(=O)c1ccc(Cl)cc1 | -62.8
